# Compounds without any hit were thinned out: in the full panel of roughly 83,000, 20% have a hit.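 Step 1: grow cells in 96-well plates. Step 2: add test compound at a single concentration. Step 3: incubate 48 h. Step 4: record percent growth.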 Values without a mark were called inactive. The source made the active and inactive calls. How the source made its calls: active means growth percent below 10; inactive means the rest.
# Experiments:
# Experiment in all cases: NCI-60 one-dose screen, 48 h (100 = growth as untreated, 0 = no growth, -100 = all killed)
# Settings in all cases: 10 µM
# T-47D breast = test system: T-47D breast
# BT-549 breast = test system: BT-549 breast
# MDA-MB-435 melanoma = test system: MDA-MB-435 melanoma
# SW-620 colon = test system: SW-620 colon
# MCF7 breast = test system: MCF7 breast
# HCT-116 colon = test system: HCT-116 colon
# HCC-2998 colon = test system: HCC-2998 colon
# KM12 colon = test system: KM12 colon
SMILES,growth (T-47D breast),growth (BT-549 breast),growth (MDA-MB-435 melanoma),growth (SW-620 colon),growth (MCF7 breast),growth (HCT-116 colon),growth (HCC-2998 colon),growth (KM12 colon)
Cc1ccc(/C=C/C(=O)C(=O)/C=C/c2ccc(C)cc2)cc1,92.4%,95.3%,76.9%,100%,23.8%,-36.8% (active),110%,93.8%
COc1ccc(-c2cc(-c3ccccc3)nc(SCCCCCCC(=O)NO)n2)cc1,33.5%,85.4%,35.5%,22.6%,30.4%,25.1%,79.4%,60.3%
CC(C)N(CCOc1cccc(-c2nc3sccn3c2-c2ccnc(S(C)(=O)=O)n2)c1)C(C)C,88.3%,128%,86.1%,67.1%,54.4%,44.9%,95.9%,87.8%
COc1ccc(-c2nn(-c3cccc(Cl)c3)cc2-c2c(C#N)c(=O)n3[nH]c(-c4ccccc4)nc3c2C#N)cc1,73.9%,84.4%,91.1%,108%,63.4%,87.3%,108%,94%
CC(=O)COc1ccc(Cl)cc1Cl,98.7%,111%,102%,97.2%,104%,99.1%,109%,113%
CC1=CC2C(C(O)CC3(C)C2CC(C)C32OCOC23COCO3)C2(C)C/C(=C/O)C(=O)C=C12 (centres undefined),24.3%,51.2%,7.68% (active),5.28% (active),5.37% (active),-70.2% (active),35%,12%
CC(C)(C)OC(=O)CN1CCc2c(sc3ncnc(N/N=C/c4cccc5ccccc45)c23)C1,26.4%,64.3%,27.6%,33.9%,-24.5% (active),26%,44.1%,53.1%
CCn1c(CSc2nc3ccccc3c(=O)n2CCc2ccccc2)n[nH]c1=S,73.3%,72.3%,84.8%,97.5%,84%,65.5%,99%,92.3%
CC(C)N(CCOc1ccc(-c2nc3sccn3c2-c2ccnc(S(C)(=O)=O)n2)cc1)C(C)C,105%,90.8%,92.6%,78.2%,82.5%,61.5%,88%,90.4%
COc1cc(C(=O)N2CCN(c3cc4c(cc3F)c(=O)c(C(=O)NO)cn4C3CC3)CC2)cc(OC)c1OC,82.7%,105%,105%,99%,99%,105%,110%,104%
S=C(NCc1ccccc1)NCc1ccccc1,94.6%,95.4%,101%,100%,96.3%,97.3%,111%,102%
S=C(SSC(=S)N(c1ccccc1)c1ccccc1)N(c1ccccc1)c1ccccc1,97.3%,109%,104%,108%,98.8%,100%,101%,98.1%
C#C[C@]1(O)CCC2C3CCc4cc(OC5CCCC5)ccc4C3CC[C@@]21C (some centres undefined),84%,105%,94.8%,53.4%,74.3%,68.6%,74.1%,34.1%
CSc1ccc(-c2cc(-c3ccc(NC(=O)CCCN4CCCC4)cc3)nc(-c3ccc(NC(=O)CCCN4CCCC4)cc3)c2)cc1,102%,77.6%,79.7%,67.6%,-86.4% (active),80.4%,86.3%,24.6%
N#Cc1c(N)nc(-c2cc(F)cc(C(F)(F)F)c2)nc1-c1ccccc1F,49%,58.9%,85.7%,63.4%,73.6%,26.2%,75.6%,79.7%
COc1ccc(N=Nc2cc(OC)c(OC)c(OC)c2)cc1,58.8%,89.7%,67.6%,79.8%,63.6%,80.5%,81.4%,81.7%
CN(C)CCCN1c2ccccc2CCc2ccc(Cl)cc21,41.3%,77.8%,28.5%,89%,50.8%,43%,-13.4% (active),79.3%
COc1cc(C(=O)n2nc(-c3cc(OC)c(OC)c(OC)c3)nc2N)cc(OC)c1OC,77.1%,100%,95.8%,99.9%,88.3%,91.1%,94.9%,102%
CCCCCCCCCCCCCCCCCC[n+]1ccc2c(C)c3c(c(C)c2c1)c1cc(O)ccc1n3CC,23.5%,-11% (active),-53.4% (active),13.3%,28.3%,7.88% (active),31.5%,10.8%
O=C1c2ccccc2-c2c1c1cccnc1c(=O)n2C[C@H](O)CO,59.6%,61.7%,87.5%,49.9%,25.5%,38.5%,79.7%,62.1%
CCOC(=O)c1cc(C(=O)c2cc(OC)cc(OC)c2)n2ncc3ccccc3c12,12.8%,27.3%,4.07% (active),8.21% (active),15.9%,4.23% (active),69.1%,25.9%
O=C1Cc2cc(CCN3CCN(c4nsc5ccccc45)CC3)c(Cl)cc2N1,55.2%,92.6%,90.9%,92.9%,86.1%,98.8%,120%,98.1%
CC(=O)N[C@H](C(=O)N[C@@H](CCCNC(=N)N)C(=O)N[C@@H](CCCCN)C(=O)N[C@@H](CCCNC(=N)N)C(=O)N[C@]1(C)CCCCCC/C=C\CCC[C@@](C)(C(=O)N[C@@H](CCCNC(=N)N)C(=O)N[C@@H](CCC(=O)O)C(=O)N[C@@H](CC(C)C)C(=O)N[C@H](C(=O)N[C@@H](CCC(=O)O)C(N)=O)C(C)C)NC(=O)[C@H](CCC(N)=O)NC(=O)[C@H](CC(C)C)NC(=O)[C@H](CC(C)C)NC(=O)[C@H](CCCNC(=N)N)NC(=O)[C@H](CCCNC(=N)N)NC(=O)[C@H](CC(C)C)NC1=O)C(C)C,-35.7% (active),-46% (active),7.66% (active),25.9%,-41.7% (active),11.6%,24.8%,-16.9% (active)
CC(=O)Nc1cc2c(cc1Cl)Cc1cc(Cl)ccc1-2,29.2%,99.2%,98.4%,97.5%,40.1%,99.3%,65.6%,87.4%
COc1ccc(/C=C2\CCCC3C2=Nc2ccccc2NC3c2ccc(OC)cc2)cc1 (centres undefined),101%,79.6%,13.8%,72.2%,56.1%,38.1%,104%,27.5%
O=C(Nc1nc(-c2ccccc2)nc2c1sc(=S)n2-c1ccccc1)C(F)(F)F,71.1%,98.9%,99.8%,103%,87%,78.8%,123%,91.3%
O=C1c2ccccc2C(=O)N1CCCCNc1ccccc1,124%,61.7%,118%,105%,111%,97.5%,108%,67%
C[C@@H](O)[C@H]1C(=O)N2C(C(=O)O)=C(SCCN=CN)C[C@H]12,-6.42% (active),18.9%,-9.18% (active),-0.331% (active),-6.51% (active),-24.8% (active),0.878% (active),9.33% (active)
CC(C)(C)c1ccc(S(=O)(=O)N[C@H]2CC[C@H]3[C@@H]4CCc5cc(OS(=O)(=O)O)ccc5[C@H]4CC[C@]23C)cc1,19.9%,47.5%,49.9%,56.6%,15.3%,26.8%,73.2%,40.9%
COc1ccc(-c2nn(-c3cccc(Cl)c3)cc2/C=C2\NC(=S)N(c3ccc(Cl)cc3)C2=O)cc1,11.9%,-13% (active),7.26% (active),40.8%,19.3%,0.814% (active),23.2%,

# Reference: PubChem BioAssay (NCI)
